According to PubChem BioAssay AID449739 (Vanderbilt High Throughput Screening Facility, 2010):
Hit rate of the full screen: of about 100,000 compounds, about 4,200 (4.2%) were called active. What follows is part of a selection rich in actives, with near analogues and random picks from the rest. Values without a mark were called inactive.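 Rule for the calls: active = single-dose well whose peak fluorescence ratio is a statistical outlier from its plate by either plate-standardised score or position-corrected B-score; inactive = the rest.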

These compounds were tested against Voltage-dependent T-type calcium channel subunit alpha-1H (Homo sapiens) (UniProt O95180) (assay: Cav3.2 calcium influx blockers – cell-based, Fluo-4 calcium fluorescence, FDSS, MLSMR library, primary screen (AID 449739)). Conditions: Cav3.2-expressing cells, at 10 µM, stronger effect = lower value.
Voltage-dependent T-type calcium channel subunit alpha-1H (Homo sapiens), sequence (O95180 whole entry, looked up): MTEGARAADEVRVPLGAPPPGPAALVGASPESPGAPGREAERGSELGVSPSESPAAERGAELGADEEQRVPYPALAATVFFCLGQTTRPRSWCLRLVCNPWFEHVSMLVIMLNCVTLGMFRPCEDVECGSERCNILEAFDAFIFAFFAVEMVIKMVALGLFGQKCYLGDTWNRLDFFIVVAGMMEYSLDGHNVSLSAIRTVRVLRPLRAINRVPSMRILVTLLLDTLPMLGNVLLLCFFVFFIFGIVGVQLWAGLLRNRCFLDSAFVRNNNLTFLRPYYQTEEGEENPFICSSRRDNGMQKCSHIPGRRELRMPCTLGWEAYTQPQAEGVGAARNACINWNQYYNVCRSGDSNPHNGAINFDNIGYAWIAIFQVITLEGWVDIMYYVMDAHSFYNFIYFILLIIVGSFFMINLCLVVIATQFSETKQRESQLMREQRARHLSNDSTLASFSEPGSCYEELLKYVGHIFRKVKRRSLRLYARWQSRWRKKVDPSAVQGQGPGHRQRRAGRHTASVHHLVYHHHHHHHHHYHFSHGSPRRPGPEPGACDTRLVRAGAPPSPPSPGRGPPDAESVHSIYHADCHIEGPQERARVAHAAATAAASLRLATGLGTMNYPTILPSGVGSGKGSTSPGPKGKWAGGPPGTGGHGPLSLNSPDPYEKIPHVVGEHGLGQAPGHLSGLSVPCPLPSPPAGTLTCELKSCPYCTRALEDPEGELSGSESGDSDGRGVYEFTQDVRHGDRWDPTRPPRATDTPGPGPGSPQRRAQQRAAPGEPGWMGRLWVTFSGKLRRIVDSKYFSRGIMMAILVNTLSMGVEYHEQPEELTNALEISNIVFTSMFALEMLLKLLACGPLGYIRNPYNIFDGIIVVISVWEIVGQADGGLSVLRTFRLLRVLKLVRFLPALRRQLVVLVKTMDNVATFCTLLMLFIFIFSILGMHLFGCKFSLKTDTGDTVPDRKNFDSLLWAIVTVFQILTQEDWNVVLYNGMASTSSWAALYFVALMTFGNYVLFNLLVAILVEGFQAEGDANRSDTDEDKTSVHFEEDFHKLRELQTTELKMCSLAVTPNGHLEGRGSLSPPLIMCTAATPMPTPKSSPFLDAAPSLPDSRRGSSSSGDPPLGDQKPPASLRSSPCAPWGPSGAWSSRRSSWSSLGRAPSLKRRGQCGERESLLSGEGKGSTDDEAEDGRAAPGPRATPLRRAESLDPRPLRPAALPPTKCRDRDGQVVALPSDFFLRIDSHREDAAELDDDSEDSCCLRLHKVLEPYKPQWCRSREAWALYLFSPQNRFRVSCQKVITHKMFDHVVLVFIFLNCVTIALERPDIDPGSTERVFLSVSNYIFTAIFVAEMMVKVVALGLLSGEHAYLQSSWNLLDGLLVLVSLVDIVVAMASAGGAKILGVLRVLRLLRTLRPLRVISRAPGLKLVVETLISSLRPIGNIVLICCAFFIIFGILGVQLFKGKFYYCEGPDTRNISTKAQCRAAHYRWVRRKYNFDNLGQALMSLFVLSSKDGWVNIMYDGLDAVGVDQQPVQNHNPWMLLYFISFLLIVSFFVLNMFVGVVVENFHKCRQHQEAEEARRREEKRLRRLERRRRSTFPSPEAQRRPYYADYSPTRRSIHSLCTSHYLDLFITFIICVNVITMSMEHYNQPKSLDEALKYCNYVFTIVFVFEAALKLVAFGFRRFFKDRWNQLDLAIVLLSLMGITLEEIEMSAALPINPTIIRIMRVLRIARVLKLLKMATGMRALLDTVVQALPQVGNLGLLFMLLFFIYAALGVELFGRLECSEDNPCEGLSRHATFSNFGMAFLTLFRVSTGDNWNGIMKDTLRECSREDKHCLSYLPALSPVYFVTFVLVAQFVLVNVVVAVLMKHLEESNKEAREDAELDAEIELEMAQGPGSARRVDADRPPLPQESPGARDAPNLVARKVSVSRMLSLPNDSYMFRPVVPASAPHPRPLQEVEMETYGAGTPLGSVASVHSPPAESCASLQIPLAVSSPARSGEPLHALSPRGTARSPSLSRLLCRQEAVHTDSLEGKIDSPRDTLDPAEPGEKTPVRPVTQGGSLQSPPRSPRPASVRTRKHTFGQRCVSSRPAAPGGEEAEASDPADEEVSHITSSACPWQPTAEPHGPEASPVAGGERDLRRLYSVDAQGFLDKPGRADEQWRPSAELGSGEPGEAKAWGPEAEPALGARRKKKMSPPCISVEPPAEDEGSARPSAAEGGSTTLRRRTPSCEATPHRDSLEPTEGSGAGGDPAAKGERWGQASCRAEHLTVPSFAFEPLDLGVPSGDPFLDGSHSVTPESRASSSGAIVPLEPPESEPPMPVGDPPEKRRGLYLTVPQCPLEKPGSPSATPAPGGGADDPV

Structure (SMILES) | B-score
COC(=O)c1ccc(NC(=O)CN(c2ccc(C)cc2)S(=O)(=O)c2c(C)n[nH]c2C)cc1 | -2.02
O=C(ON=C1CCN(S(=O)(=O)c2ccccc2)CC1)c1ccc(Cl)cc1 | 0.782
O=C(NCCC1=CCCCC1)C1CCN(Cc2cnn(-c3ccccc3)c2-n2cccc2)CC1 | -5.79 (active)
CCOc1ccccc1Oc1cn[nH]c1-c1ccc(OC)cc1O | -3.81 (active)
CC(=O)c1sc(NC(=O)c2cccc3ccccc23)nc1C | -0.12
C#CCO[C@@H]1C[C@H](n2cnc3c(=O)[nH]c(NC(=O)C(C)C)nc32)O[C@@H]1CO | 0.0144
O=C(Cc1ccc(S(=O)(=O)N2CCOCC2)s1)NCCC(c1ccccc1)c1ccccc1 | -6.74 (active)
COc1cccc(C(=O)NNC(=O)c2ccccc2Br)c1 | 0.232
Fc1ccc(-c2nnc(CSc3nnc(-c4ccc5c(c4)OCO5)o3)o2)cc1 | -0.34
COc1ccccc1NC(=S)NC(=O)C(C)C | 0.35
COc1ccc(CN2[C@@H](CC(=O)O)c3cc(F)ccc3S2(=O)=O)cc1 | -2.11
CCOC(=O)C1CCCN(C(=O)CN(c2ccc(OC)cc2)S(=O)(=O)c2c(C)noc2C)C1 (stereo not given) | 0.012
O=C(NCCCCCCCCCNC(=O)C(F)(F)F)C(F)(F)F | -0.288
CC(NC(=O)c1cc(-c2ccccc2)on1)c1ccccc1 (stereo not given) | 0.962
Oc1c(Cl)cc(Cl)c(Cl)c1Cc1c(O)c(Cl)cc(Cl)c1Cl | -5.05 (active)
CCOc1ccc(C(C)C)cc1S(=O)(=O)n1nc(C)cc1C | -4.23 (active)
CC(C)(C)CN1C(=O)C(=O)NC[C@H]1Cc1cccc2ccccc12 | 0.844
CC(C)CC(=O)N/C(N)=N/c1nc2ccccc2s1 | -4.05 (active)
CCn1c(SCC(=O)Nc2nc3ccc(OC)cc3s2)nnc1-c1ccoc1C | -3.69
O=C(CN1CCN(S(=O)(=O)c2ccc(F)cc2)CC1)Nc1ccccc1F | 0.623
N#Cc1c(NC(=O)CSc2nc3ccccc3c(=O)n2Cc2ccco2)sc2c1CCCC2 | -5.99 (active)
O=c1c2ccccc2nc2n1C(CSc1ccc(F)cc1)CN2 (stereo not given) | 1.22
COc1ccc(NC(=O)CCN2CCCC2)c(OC)c1 | 0.0598
CCOc1c2ccc(C(=O)NCc3ccc4c(c3)OCO4)cc2nn1C | 0.329
NC(=O)CC(NC(=O)Cc1cccc2ccccc12)c1ccc(NCc2cc(F)ccc2F)c([N+](=O)[O-])c1 (stereo not given) | -0.287
